Assay results from ChEMBL document CHEMBL4513216, “Probing the Open Global Health Chemical Diversity Library for Multistage-Active Starting Points for Next-Generation Antimalarials” (ACS Infect Dis, 2020).
Screen size: about 69,000 compounds; about 8,600 (12%) showed an effect of 50% or more. This is one part of a sample in which strong results are shown more often than they occur.

test system: Plasmodium berghei; assay: Screen against P. berghei liver stage (PbLuc), transformed with Luciferase, at 10uM; format: functional, HepG2; conditions: tested at 10 uM

SMILES	INHIBITION [%]
CN(CC(N)=O)Cc1ccc(F)cc1Cl	-59.5
Cc1ccc(N2CCCC3(CCCC(=O)N3)C2)nn1 (stereo not given)	3.88
CC(=O)N1CC(c2ccnc(Nc3nccs3)n2)C1	12.6
Cc1oc(-c2cccc(F)c2F)nc1CN(C)CCO	11.3
COCCN1CCO[C@H]2[C@H](OCc3cccc(C)n3)CC[C@@H]21	-8.25
CCS(=O)(=O)N1CCc2c(COC)cncc2C1	23.1
O=C1CCN(CCS(=O)(=O)c2ccc(Cl)cc2)CCN1	7.43
CS(=O)(=O)N[C@@H]1COC[C@@H]2CN(Cc3ccoc3)C[C@@H]21	15.4
CCN(C(=O)CN1CCCC1c1c(C)nn(C)c1OC)C1CC1 (stereo not given)	-23.3
CC=C(C)C(=O)NS(=O)(=O)c1ccc(C(F)(F)F)cc1	13.2
CC(C)c1cc(NCc2csc(N(C)C)n2)nc(N)n1	87
CCCS(=O)(=O)NC(C)C(=O)NCc1ccnc(N2CCCC2)c1 (stereo not given)	14.4
N#CCCN(C(=O)CN1CCCC1c1cccs1)c1ccccc1F (stereo not given)	13.833
Cc1nn(C2CCCC2)c2nc(C(C)(C)CN3CCN(C)CC3)[nH]c12	49.4
CN(C)CCNC(=O)C1Cc2nc(-c3ccccc3)sc2N1CC1CC1 (stereo not given)	24.3
NC(c1ccc(Cl)cc1)c1cccs1 (stereo not given)	22.5
CN1CCC(Cc2nc(-c3cnccn3)n(Cc3ccccc3)n2)CC1	-14.3
c1cncc(-c2noc(CN3CCc4cncnc4C3)n2)c1	22.683
CC(C)c1nc(N2CCC(N3CCSCC3)CC2)c2cnn(C)c2n1	21.1
CN1CC[C@H]2[C@H](C[C@@H](Cn3cncn3)N2c2nccs2)C1	69.7
O=C(O)c1cc(NS(=O)(=O)c2ccc(Cl)s2)ccc1N1CCOCC1	20
CC(NC(=O)N1CCCN(C)CC1)c1ccc2c(c1)OCCO2 (stereo not given)	-9.39
Cn1ccc(C(=O)NCc2cccc(NC(=O)C3CCC3)c2)cc1=O	61.1
CC(C1CCN(Cc2c(Cl)ccc(O)c2Cl)CC1)N1CCN(C)CC1 (stereo not given)	21.145
CC(CNC(=O)c1cnccn1)Oc1ccc(F)cc1 (stereo not given)	69.9
CC(C)NC(=O)N1CC(=O)c2sc(NC3CCCCC3)nc2C1	-16.7
O=C(c1cccnc1N1CCOCC1)N1CCCC(n2cncn2)C1 (stereo not given)	36.1

SMILES	INHIBITION [%]
O=c1[nH]c2cn(-c3ccc(Cl)cc3)c(=O)n2[nH]1	-20.6
CSCC(=O)Nc1nccn1Cc1ccc(Br)cc1	50.8
COCC1CCN(S(=O)(=O)c2ccc(C(=O)NCC(F)F)cc2)C1 (stereo not given)	10.6
CN1CCN(C(=O)c2cc3sccc3n2Cc2ccccc2)CC1	11.7
COCCCNC(=O)c1c(-n2cnnn2)sc2c1CCC2	30.8
CN(C)C(=O)C1CN(Cc2nccs2)CCN(S(C)(=O)=O)C1 (stereo not given)	7.52
Cc1c(CN2Cc3nccn3CC2c2ccccc2)cnn1C (stereo not given)	14.435
CCc1ncc2c(n1)CN(Cc1nc(-c3cccnc3)no1)CC2	-10.6
CCc1c(O)nc(SCC(=O)Nc2ccccc2)n(C(C)CC)c1=O (stereo not given)	56.1
CCO[C@@H]1CO[C@@]2(CCCN(S(=O)(=O)c3ccccc3)C2)C1	64.9
CC(C)(C)OC(=O)NC1CCC(NC(=O)c2ccc[nH]2)CC1 (stereo not given)	12.7
CC(C)(C)c1ncc(CNc2ccccc2SCCC(N)=O)s1	83.4
O=C(NCc1ccccc1)C1=NOC2(CCNC2)C1 (stereo not given)	24.5
CCCc1n[nH]c(C2CN(C(=O)c3cccc4[nH]ncc34)CCO2)n1 (stereo not given)	33.3
CCC(=O)N1CCC[C@]2(C(=O)N(C)C)CN(c3ccccn3)C[C@@H]2C1	34.2
COc1ccccc1-c1ccc(C(=O)N2C[C@@H]3CC[C@H]2CN(C)C3)cc1	58.3
COc1cccc(CCC2CCCN(C(=O)c3ccc(OC)o3)C2)c1 (stereo not given)	68.3
O=C1NC2(CCN(C(=O)CN3CCOCC3)CC2)Nc2ccc(Cl)cc21	23.75
CN(C)c1cc(C(=O)NCc2cccnc2-n2cncn2)ccn1	83.7
Cc1ccc(CN2CCc3ncnc(-c4ccoc4)c3CC2)o1	-8.28
CN(C)[C@@H]1CN(Cc2ccc(O)cc2)C[C@H]1c1cn(C)c2ccccc12	40.9
c1ncn(CC2CN(Cc3ccc4c(c3)OCCO4)CCO2)n1 (stereo not given)	17.4
CN(C)c1ccc(C(=O)N2CCCc3cc(OC(F)(F)F)ccc32)cn1	26.7
CNS(=O)(=O)c1ccc(CN2CCCC2c2ccc(F)cc2)cc1 (stereo not given)	51.3
CCc1nccn1C1CCCN(C(=O)CCCc2ccccn2)C1 (stereo not given)	-6.14
COC[C@@H]1CC[C@H]2[C@H](CCN2C(=O)c2ccncc2F)O1	29
Cc1nc(CN(C)C2CCCN(c3cccnn3)C2)nc2ccccc12 (stereo not given)	47

SMILES	INHIBITION [%]
CCN1CC2(CC1=O)CN(C(=O)NC(C)C)CCN(S(C)(=O)=O)C2 (stereo not given)	21.6
COC(=O)CNC(=O)N1CCN(c2nc3ccccc3n2C)CC1	10.7
CCn1cc(-c2nn3c(C(F)(F)F)nnc3s2)c(C)n1	4.12
CS(=O)(=O)N1C[C@H]2CC[C@@H](C1)N(C(=O)CCn1cnc3ccccc31)C2	12.9
CS(=O)(=O)N1CC[C@]2(C[C@@H](Oc3ccccn3)CO2)C1	29
O=C(NC1CCCc2nc(N3CCOCC3)ncc21)C1CCCC1 (stereo not given)	-5.71
CCCn1ncc(CN2C[C@@H]3CCCN3C[C@H]2Cc2ccccc2)c1C	57.5
Cc1cc(C2CCNCC2)nc(-c2ccsc2)n1	20.2
Cc1cc(Cl)ccc1-n1ncc(C(=O)N(C)CCc2ccccn2)c1N	29.3
CSc1ncc(C(=O)N2C[C@@H]3CC[C@H]2CN(c2ncccn2)C3)cn1	14
Cc1ccc2c(c1)C(=O)NCC1(CCN(C(=O)c3sccc3C)CC1)O2	41.2
Cc1nc(O)cc(C2CCCN2CCO)n1 (stereo not given)	13.5
Cc1nn(C)c(C)c1CCC(=O)N(C)Cc1ccc(C#N)cc1	-12.5
COc1cc(CNCC2CN(C3CC3)CCO2)cc(OC)c1 (stereo not given)	-18.3
CCS(=O)(=O)CCSc1ccc(Br)cc1	-59.8
CN(C)c1nc(N2CCCC2)nc2c1CCN(C(=O)c1ccco1)CC2	28.2
COc1ncnc(N)c1CNCCOc1ccccc1Cl	21.3
Cc1ccc(C2CSCCN2C(=O)c2ccoc2C)o1 (stereo not given)	13.3
CCOc1cccc(CNC(C)c2ccc(-n3ccnc3)cc2)c1O (stereo not given)	47.1
Cn1c(CCNc2nccnc2C#N)nc2cc(Cl)ccc21	32.3
CN(C)CCN(CC1CCCO1)S(=O)(=O)NCc1ccccc1 (stereo not given)	19.4
O=C(CCn1cccn1)N1CCC(c2nnc(-c3ccsc3)o2)CC1	5.86
CC(C)NC(=O)N(C)C1CCN(c2ccccc2Cl)C1=O (stereo not given)	-6.61
Cc1cc(C)nc(N2CCC(c3nnc(CN(C)C)n3C3CC3)CC2)n1	-46.8
Cc1ccc(F)c(C(=O)N2CCC(Nc3ccc(C)nn3)CC2)c1	-15.5
Cc1cc(SC(C)(C)C)ccc1NC(C)C(=O)NC(N)=O (stereo not given)	65.7
O=C(CCN1CCOCC1)Nc1cccc(CNCc2ccsc2)c1	-1.79

SMILES	INHIBITION [%]
CC1CN(CC(=O)NC(=O)NCc2ccccc2)CCO1 (stereo not given)	5.53
O=C(c1cncc2ccccc12)N1CCC[C@@H]1CO	-10.6
Fc1cc(F)cc(CN2CCC(c3cc4ncccc4cn3)CC2)c1	32.3
CN1CCN(c2cccc(Cl)c2CNCCS(C)(=O)=O)CC1	19.9
Cc1ncsc1-c1nc(CC2CCN(C)CC2)nn1Cc1ccccc1	47.5
Cc1csc(CNC(=O)NC2CCCc3c2cnn3CCO)n1 (stereo not given)	14
Cc1cccc(OC2CN(C(=O)C3CC(=O)N(C(C)(C)C)C3)C2)c1 (stereo not given)	25.5
COc1ccc(C(C#N)NC(=O)Cc2ccc(F)c(F)c2)c(OC)c1 (stereo not given)	17.7
Cc1ccccc1C1(C(=O)NCCN2CCCC(C)C2)CCOCC1 (stereo not given)	49.8
CCC(C#N)NC(=O)c1sccc1OC (stereo not given)	26.4
O=C([C@H]1CCCO1)N1Cc2nccn2CC(COc2cccnc2)C1 (stereo not given in full)	-30
Cc1cncc(C2CCCN2CC(N)=O)n1 (stereo not given)	35
O=C(c1cccc(NCCOc2ccc(F)cc2)c1)N1CCOCC1	10.6
COCCCNC1N=C(n2nc(C)cc2C)Nc2sc3c(c21)CCCC3 (stereo not given)	88.8
COc1ncccc1CNC(=O)NCCNS(C)(=O)=O	-9.37
Clc1ccccc1C1(c2ccnc(C3CC3)n2)CCNCC1	44.1
O=C(c1cnccn1)N1CCN2C[C@H](OCc3ccccc3F)C[C@H]2C1	59.8
Cc1ccc(OCC2CCCN(C(=O)CN3CCOCC3)C2)cc1 (stereo not given)	56.5
c1csc(CN2CCc3ncnc(C4CCOC4)c3CC2)n1 (stereo not given)	31.4
CS(=O)(=O)c1ccc(CNC(=O)N2CCC(CO)CC2)cc1	17.4
CCCOCC(=O)N1CCc2c(cccc2S(=O)(=O)N2CCOCC2)C1	26.7
Cc1oncc1C(=O)N[C@@H]1CN(Cc2ccco2)C[C@@H]2CCCO[C@@H]21	0.453
CC(C)c1nccn1C1CCCN(C(=O)c2ccc3c(c2)COC3)C1 (stereo not given)	-49.5
CCCC(=O)N1CCC(c2cc3cccnc3c(O)n2)CC1	1.62
